This is an account of results in PubChem BioAssay (NCATS).

Test [1] in a line: qHTS to identify inhibitors of the type 1 interferon - major histocompatibility complex class I in skeletal muscle: primary screen against the NCATS Pharmaceutical Collection (AID 1347407).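 Further: luminescence of HiBiT knocked into endogenous HLA-B as interferon-induced MHC class I level.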 Further: potency means the concentration at half of the fitted maximal effect. A digest of the protocol: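 HLA-B HiBiT myoblasts, dexamethasone-free growth medium + 4 ng/ml IFN-b; compounds pinned 1 h after seeding, […] from 46 uM; 24 h, 37 C, 5% CO2; lytic HiBiT detection, 10 min RT, luminescence.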
On the technique in general: qHTS replaces the single test concentration by a dilution series.

The target of test [2] is Protein phosphatase 1D (Homo sapiens) (UniProt O15297). Put plainly: RapidFire Mass Spectrometry qHTS Assay for Modulators of WT P53-Induced Phosphatase 1 (WIP1) (AID 1347424).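 Further: amount of dephosphorylated VEPPL-S-QETFS peptide product formed by WIP1; series mostly up to about 63 µM.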 A digest of the protocol: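 WIP1 (10 nM final) was preincubated 1 h at room temperature with compounds in Tris-HCl pH 7.5, 30 mM MgCl2, TCEP, EGTA, BSA; 2 uM VEPPL-pS-QETFS phosphopeptide was added for 5 min, quenched with formic acid, and dephosphorylated product quantified by RapidFire MS.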
Sequence of Protein phosphatase 1D (Homo sapiens) (O15297 whole entry, looked up): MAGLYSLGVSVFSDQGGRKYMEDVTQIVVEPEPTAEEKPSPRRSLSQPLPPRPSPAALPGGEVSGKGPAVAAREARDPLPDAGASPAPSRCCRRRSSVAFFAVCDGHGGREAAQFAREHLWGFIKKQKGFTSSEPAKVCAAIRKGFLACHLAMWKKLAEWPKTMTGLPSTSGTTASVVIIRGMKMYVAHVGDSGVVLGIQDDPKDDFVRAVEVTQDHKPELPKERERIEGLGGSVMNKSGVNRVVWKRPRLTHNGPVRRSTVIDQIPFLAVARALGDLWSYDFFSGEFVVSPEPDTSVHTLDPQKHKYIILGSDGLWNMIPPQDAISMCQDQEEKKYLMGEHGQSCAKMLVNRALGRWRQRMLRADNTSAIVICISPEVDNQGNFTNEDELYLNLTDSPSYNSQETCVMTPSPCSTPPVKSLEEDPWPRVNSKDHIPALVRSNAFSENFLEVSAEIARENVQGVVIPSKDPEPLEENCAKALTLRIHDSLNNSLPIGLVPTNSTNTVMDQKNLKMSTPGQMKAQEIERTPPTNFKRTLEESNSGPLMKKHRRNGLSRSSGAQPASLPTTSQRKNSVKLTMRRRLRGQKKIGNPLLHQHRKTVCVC

For test [3] the target is unchanged. Put plainly: Rhodamine-PBP qHTS Assay for Modulators of WT P53-Induced Phosphatase 1 (WIP1) (AID 1347425). A digest of the protocol: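 Steps: enzyme with Rh-PBP sensor and compounds, room-temperature incubation of 1 hr, baseline read, addition of VEPPL-pS-QETFS (10 uM final), kinetic fluorescence reads at 525/598 nm. Activity equals final minus baseline signal.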

Test [4] is described as follows: Primary qHTS for inhibitors of La Crosse Virus (LACV) - induced cell death in SH-SY5Y cells (AID 1508616).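 Further: top concentration of the series differs between compounds; higher means more rescue of cells from virus-induced death.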 A digest of the protocol: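 SH-SY5Y cells (6000/well) plated 24 h, then given compounds by pin transfer and LACV at 0.01 MOI for 6 days at 37C. Viability measured by ATPLite luminescence, normalized to infected DMSO and uninfected DMSO.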

Results filed as inconclusive are left out. Entries that show only a call come without a potency. Activity calls are given as the source filed them. The call rests on the fitted dose curve; in most records, active means well fitted curve in the direction sought with a large enough effect; inconclusive means small, poorly fitted or top-dose-only effect, or another doubt; inactive means no such curve, though single readings can be large; an effect the other way counts as inactive or inconclusive.

Turning to `O=C(CS(=O)Cc1ccco1)NC/C=C\COc1cc(CN2CCCCC2)ccn1` (stereo unspecified), the Potency result in test [1] and in test [2] was “inactive” each time. Besides, the compound was called inactive in test [3] and in test [4].
As for `O=C(OCCN1CCOCC1)c1cccnc1Nc1cccc(C(F)(F)F)c1`, the Potency result in test [1] and in test [2] was “inactive” in each case. The compound was called inactive in test [3] and in test [4].
Consider `Nc1c[n+](N2CCOCC2)no1`, for which the Potency result in test [1] and in test [2] was “inactive” each time. Moreover, the result in test [3] and in test [4] was inactive.
Consider `O=C(Oc1ccccc1)c1ccccc1O`, for which the Potency result in test [1] and in test [2] was “inactive” throughout. Besides, the outcome in test [3] and in test [4] was inactive.
Take `Nc1nnnn1-c1ccccc1`: the Potency entry in test [1] and in test [2] was “inactive” each time. Moreover, the compound was classed as inactive in test [3] and in test [4].
Consider `CCCc1ccc(OCC(=O)N2CCN(C(=O)COc3ccc(CCC)cc3OC)CC2)c(OC)c1`, for which the Potency entry in test [1] and in test [2] was “inactive” in each case. Besides, the call in test [3] and in test [4] was inactive.
As to `O=C(CCCCC(=O)Nc1c(I)cc(I)c(C(=O)O)c1I)Nc1c(I)cc(I)c(C(=O)O)c1I`, the Potency result in test [1] and in test [2] was “inactive” each time. Moreover, the call in test [3] and in test [4] was inactive.
For the compound `O=C(O)c1ccccc1Nc1cc(Cl)ccc1C(=O)O`, the Potency result in test [1] and in test [2] was “inactive” throughout. The compound was classed as inactive in test [3] and in test [4].
For the compound `O=C(O)c1ccccc1S`, the Potency entry in test [1] and in test [2] was “inactive” throughout. In addition, the outcome in test [3] and in test [4] was inactive.
As for `CCCCCCn1c(=O)c2c(ncn2C)n(C)c1=O`, the Potency entry in test [1] and in test [2] was “inactive” each time. Further, the outcome in test [3] and in test [4] was inactive.
As to `Cc1cc(=O)oc2cc(O[C@@H]3SC[C@@H](O)[C@H](O)[C@H]3O)ccc12`, the Potency entry in test [1] and in test [2] was “inactive” in each case. In addition, the compound was classed as inactive in test [3] and in test [4].
As for `CCOC(=O)c1ccc(OCCN2C[C@H](O)[C@@H](O)[C@H](O)[C@H]2CO)cc1`, the Potency entry in test [1] and in test [2] was “inactive” in each case. The compound was classed as inactive in test [3] and in test [4].
For the compound `COc1cc(NS(=O)(=O)c2ccc(N)cc2)nc(C)n1`, the Potency result in test [1] and in test [2] was “inactive” in each case. The compound was classed as inactive in test [3] and in test [4].
Take `O=C(O)Cc1ccccc1Oc1ccc(Cl)cc1Cl`: the Potency entry in test [1] and in test [2] was “inactive” each time. For the same compound, the compound was classed as inactive in test [3] and in test [4].
For the compound `CC(=O)/C=C/C=C1/C2CCC(C2)C1(C)C` (stereo unspecified), the Potency result in test [1] and in test [2] was “inactive” throughout. Besides, the outcome in test [3] and in test [4] was inactive.
With `Cc1ccc(C(C)OC(=O)C2(C)CCC(C(=O)O)C2(C)C)cc1` (stereo unspecified), the Potency result in test [1] and in test [2] was “inactive” in each case. The call in test [3] and in test [4] was inactive.
As for `CCCC(CCC)(C(=O)OCC)C(=O)OCC`, the Potency result in test [1] and in test [2] was “inactive” throughout. Further, the call in test [3] and in test [4] was inactive.
For the compound `OC[C@]1(O)OC[C@@H](O)[C@H](O)[C@@H]1O`, the Potency entry in test [1] and in test [2] was “inactive” in each case. Besides, the compound was classed as inactive in test [3] and in test [4].
For `CC(=O)OC[C@H]1O[C@@H](OC(C)=O)[C@H](OC(C)=O)[C@@H]1OC(C)=O`, the Potency result in test [1] and in test [2] was “inactive” in each case. Further, the compound was classed as inactive in test [3] and in test [4].
Take `CCOc1c(N2CCOCC2)cnn(C)c1=O`: the Potency entry in test [1] and in test [2] was “inactive” each time. For the same compound, the result in test [3] and in test [4] was inactive.
For `CCN(CC)CC(=O)Oc1ccc(NC(C)=O)cc1`, the Potency result in test [1] and in test [2] was “inactive” throughout. The call in test [3] and in test [4] was inactive.
On to `O=C(O)c1[nH]n(-c2ccc(S(=O)(=O)O)cc2)c(=O)c1N=Nc1ccc(S(=O)(=O)O)cc1`, for which the Potency result in test [1] and in test [2] was “inactive” each time. For the same compound, the outcome in test [3] and in test [4] was inactive.
For `CCCCCOc1ccccc1/C(=C\SC)n1ccnc1`, the Potency result in test [1] and in test [2] was “inactive” each time. Moreover, the call in test [3] and in test [4] was inactive.
Regarding `Cc1ccc2ccc(Cl)cc2n1`, the Potency entry in test [1] and in test [2] was “inactive” throughout. Further, the compound was called inactive in test [3] and in test [4].
As to `O=C1NC(c2ccccc2)(c2ccccc2)C(=O)N1COP(=O)(O)O`, the Potency result in test [1] and in test [2] was “inactive” throughout. Besides, the call in test [3] and in test [4] was inactive.
As for `CC(C)NC(=O)c1ccc(C=O)cc1`, the Potency entry in test [1] and in test [2] was “inactive” throughout. Further, the compound was classed as inactive in test [3] and in test [4].
Consider `CC(C)=CCC/C(C)=C/CC/C(C)=C/C(=O)OCC(=O)[C@@]1(O)CC[C@H]2[C@@H]3CCC4=CC(=O)C=C[C@]4(C)[C@H]3[C@@H](O)C[C@@]21C`, for which the Potency entry in test [1] and in test [2] was “inactive” each time. Further, the call in test [3] and in test [4] was inactive.
With `O=C(c1ccco1)N1CCNCC1`, the Potency entry in test [1] and in test [2] was “inactive” throughout. Moreover, the call in test [3] and in test [4] was inactive.
Take `CC(C)=CCNc1ncnc2c1ncn2[C@@H]1O[C@H](CO)[C@@H](O)[C@H]1O`: the Potency in test [1] was 7.45 µM (active). Besides, in test [2], the Potency result is “inactive”. In addition, the call in test [3] and in test [4] was inactive.
Turning to `CCOC(=O)CN1CCCC1=O`, the Potency entry in test [1] and in test [2] was “inactive” in each case. The compound was classed as inactive in test [3] and in test [4].
Consider `CCCc1ncc(C(=O)O)s1`, for which the Potency entry in test [1] and in test [2] was “inactive” in each case. The compound was classed as inactive in test [3] and in test [4].
For the compound `CC1(C)S[C@@H]2[C@H](NC(=O)C(c3ccccc3)S(=O)(=O)O)C(=O)N2[C@H]1C(=O)O` (stereo partly specified), the Potency entry in test [1] and in test [2] was “inactive” in each case. The compound was classed as inactive in test [3] and in test [4].
Regarding `CSCC[C@H](NC(=O)[C@H](Cc1c[nH]c2ccccc12)NC(=O)CCNC(=O)OC(C)(C)C)C(=O)N[C@@H](CC(=O)O)C(=O)N[C@@H](Cc1ccccc1)C(N)=O`, the Potency result in test [1] and in test [2] was “inactive” in each case. Also, the result in test [3] and in test [4] was inactive.
With `C=CC[N+]1([C@H]2C[C@H]3[C@@H]4CC[C@H]5C[C@H](OC(C)=O)[C@@H](N6CCCCC6)C[C@]5(C)[C@H]4CC[C@]3(C)[C@H]2OC(=O)CC)CCCCC1`, the Potency result in test [1] and in test [2] was “inactive” in each case. The result in test [3] and in test [4] was inactive.
